Only some compounds are listed: those with a hit (about 3% of all), similar ones and a draw of the others.
Tau ThT inhib: inhibitors of human tau fibril formation, thioflavin T binding; recombinant tau K18 P301L, heparin-induced fibrillization, ThT fluorescence; actives 2.1% (n = 270,000); P10636; Potency, µM (top dose mostly 57.4 µM), without a hit: top-dose activity, negative = inhibition, hits mostly inhibitors; also: potency is read from the fitted curve at half-maximal effect; nearly all actives have a fitted effect of over 55% in size
Target sequence (P10636 561-689 P618L limits assumed): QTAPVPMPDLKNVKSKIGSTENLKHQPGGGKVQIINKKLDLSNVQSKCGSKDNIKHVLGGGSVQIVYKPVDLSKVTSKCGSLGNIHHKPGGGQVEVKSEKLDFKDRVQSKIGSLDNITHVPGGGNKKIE
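Using a mix of unlabeled (15 uM) and Alexa 594-labeled (0.24 uM) tau K18 P301L, heparin-triggered fibrillization over 6 hr at 37 C was scored by ThT fluorescence.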
Tau fluor cs: counter-screen for tau fibril formation inhibitors | tau K18 P301L (four-repeat tau fragment) Alexa594 fluorescence, heparin fibrillization | Potency, µM (titrated, usually from 57.7 µM), without a hit: at the highest dose activity change, negative = decrease | actives 0.93% (n = 280,000); also: potency is read from the fitted curve at half-maximal effect; nearly all actives have a fitted effect of over 55% in size
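Human K18 P301L tau (15 uM unlabeled plus 0.24 uM Alexa 594-labeled, final) in 100 mM sodium acetate pH 7 was mixed with compound and 20 uM heparin and incubated 6 hr at 37 C.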
Coupling enz: inhibits coupling enzyme system, counter-screen for aldolase hits | coupling enzyme system counterscreen, AmpLite Red fluorescence | activity change, negative = inhibition, % at 58.2 µM, hits read low | actives 0.67% (n = 290,000) | AID 2472; in the data active = activity change below about -30%
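Compounds tested against the coupling enzymes alone at 57.5 uM final; readout was AmpLite Red fluorescence (525/598 nm) after 20 min at RT.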
JMJD2E inh: JMJD2E (human) inhibition. B2RXH2. JMJD2E catalytic domain, FDH-coupled NADH fluorescence (FDH is formaldehyde dehydrogenase). Potency, µM (top dose mostly 57.1 µM), for the others: at the highest dose activity change, negative = inhibition, most hits filed as inhibitors. actives 1.6% (n = 230,000). AID 2147; active = well fitted inhibition curve with a large enough effect, not every such curve was filed as active; inconclusive = small, poorly fitted or top-dose-only effect, or another doubt; inactive = no such curve, though single readings can be large or run the other way;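 also: potency is read from the fitted curve at half-maximal effect; 0% = wells with enzyme and -100% = buffer wells without enzyme; nearly all actives have a fitted effect of over 50% in size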
Target sequence (B2RXH2 1-337 limits assumed): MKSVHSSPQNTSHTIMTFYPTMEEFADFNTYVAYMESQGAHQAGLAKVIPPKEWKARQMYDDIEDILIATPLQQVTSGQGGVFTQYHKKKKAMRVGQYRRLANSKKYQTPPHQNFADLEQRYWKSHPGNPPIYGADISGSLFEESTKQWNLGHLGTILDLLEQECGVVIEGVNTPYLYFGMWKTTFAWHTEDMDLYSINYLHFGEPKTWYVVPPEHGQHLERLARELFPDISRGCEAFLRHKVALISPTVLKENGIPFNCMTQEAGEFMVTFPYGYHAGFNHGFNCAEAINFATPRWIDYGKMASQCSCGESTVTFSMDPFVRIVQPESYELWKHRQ
Tau FP inhib: blocks human tau fibril formation measured by polarization | K18 P301L tau heparin fibrillization, Alexa594 FP, 6 h | Potency, µM (titrated, usually from 57.7 µM), without a hit: at the highest dose activity, negative = inhibition, hits mostly inhibitors | actives 0.39% (n = 280,000) | AID 1468; also: potency is read from the fitted curve at half-maximal effect; nearly all actives have a fitted effect of over 55% in size
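Read-out: fluorescence polarization of Alexa 594-labeled tau (0.24 uM), 555 nm excitation, 632 nm emission. Mixtures held 15 uM unlabeled K18 P301L, compound and 20 uM heparin, pH 7 acetate buffer, incubated 6 hr at 37 C.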
Starred values were filed as active, the others as inactive; ? = inconclusive; / = not tested or not shown; ! = not confirmed by another sample; [ ] = another dose, or the depositor's remark. Unless noted, calls follow the shape of the dose curve; as a rule, active = well fitted curve in the direction sought with a large enough effect; inconclusive = small, poorly fitted or top-dose-only effect, or another doubt; inactive = no such curve, though single readings can be large; an effect the other way counts as inactive or inconclusive. Unless noted, % is scaled to controls: 0 for no effect and ±100 for the full control effect.

SMILES | Tau ThT inhib | Tau fluor cs | Coupling enz | JMJD2E inh | Tau FP inhib
COc1ccc(-c2csc(Nc3ccc(S(=O)(=O)Nc4cc(C)on4)cc3)n2)cc1C | 13µM* | ? | -3 | ? | 13%
Cc1cc(C)cc(NC(=O)Nc2cc(S(=O)(=O)N(C)C)ccc2C)c1 | -13% | 16µM*[quencher] | 4 | -7% | ?
O=C(N/C(=C\c1ccc([N+](=O)[O-])cc1)C(=O)N1CCCCC1)c1ccccc1 | -14% | -19% | 2 | 0% | -2%
CCOCCc1nn2c(=O)cc(COC(=O)c3ccccc3NC(=O)C3CCCCC3)nc2s1 | -5% | -5% | / | / | 4%
C(=N\N(Cc1ccccc1)c1ccccc1)/c1ccco1 | -16% | ? | 1 | -8% | 0%
COc1cccc(NC(=O)Nc2ccc(Cc3ccncc3)cc2)c1 | -2% | 16µM*[quencher] | 0 | 3% | ?
Cc1ccc2[nH]c3c(c2c1)CCC3=O | -23% | -13% | 13 | ? | 2%
Cc1ccccc1OCC(=O)Nc1ccc2nc(SCCOc3ccccc3)sc2c1 | ? | -24% | / | / | -13%
[O-]/C(=C(\C(=S)Nc1ccc(SC(F)F)cc1)[n+]1cccc(CO)c1)c1ccc(Cl)s1 | 25µM* | ? | -8 | -9% | -12%
Cc1cccc(N=Cc2cc(Br)cc(Cl)c2O)c1 | 14µM* | -9% | -1 | -5% | -14%
CCN1c2ccccc2N(C)C1(C)c1ccccc1 (stereo unspecified) | 4.5µM* | ? | -53* | ? | 16µM*
CC(C)(C)N=C1NN=C(c2ccc(Cl)cc2)CS1 | -17% | -15% | 2 | -8% | 13%
Cc1ccccc1NCc1ccc(O)c2ncccc12 | -11% | -8% | -4 | 7.1µM* | 6%
C/C(N)=C(/C#N)C(=O)CSc1nc2cc(Cl)ccc2s1 | ? | ? | -1 | -2% | ?
COc1ccccc1CNc1ccc(N2CCCCC2)cc1 | 22µM* | ? | -12 | 20µM* | ?
O=c1oc2c(O)c(O)cc3c(=O)oc4c(O)c(O)cc1c4c23 | 14µM* | ? | -79*! | 2.5µM* | ?
CCN(CC)c1nc(N)nc(NS(=O)(=O)c2ccc(Cl)cc2)n1 | -5% | -8% | -33* | 2% | -3%
CC1(OC(=O)CCc2ccccc2)C(=O)C=C2C=C(c3ccc(C#N)cc3)OC=C2C1=O (stereo unspecified) | ? | -13% | -1 | -10% | 7%
COc1cccc(/C=N/NC(=O)C(=O)NCc2cccnc2)c1O | -7% | -2% | 1 | 10µM* | -6%
O=P1(O)OP(=O)(O)OP(=O)(O)O1.[Al] | / | / | 0 | / | /
Fc1c(F)c(F)c(/C=N/NC(=S)Nc2cccnc2)c(F)c1F | -16% | -12% | 0 | 1% | -6%
c1ccc(C2=NN(c3ccccc3)CC2)cc1 | ? | ? | -4 | ? | 7%
CCOC(=O)C1CCN(C(=O)Cn2nc(CC)n3c(cc4sccc43)c2=O)CC1 | -2% | 3% | / | / | 2%
C=C(C)COc1ccc(-c2nc(N)ncc2-c2ccc(Br)cc2)c(O)c1 | / | / | -5 | / | /
CN1C(=O)/C(=C/c2cc(N=Nc3ccccc3)ccc2O)SC1=S | 4.5µM* | 6.3µM*[quencher] | 0 | -7% | ?
SMILES | Tau ThT inhib | Tau fluor cs | Coupling enz | JMJD2E inh | Tau FP inhib
Cc1[nH][nH]c(=O)c1N=Nc1ccc(F)cc1 | / | / | -1 | / | /
Cc1ccc(-n2[nH]c(C)c(/C=N/n3c(C)nc4ccccc4c3=O)c2=O)cc1 | 25µM* | -29% | 6 | ? | ?
COC(=O)c1ccc(NC(=O)Nc2ccc(F)cc2)cc1 | ? | ? | 1 | -6% | ?
COc1ccc(-c2nnc(-c3cccs3)o2)cc1OC | -17% | -6% | 1 | ? | -3%
COc1ccc(Nc2nnc(SC(C(=O)Nc3ccc(OC)c(Cl)c3)c3ccccc3)s2)cc1 (stereo unspecified) | -17% | 7.1µM*[quencher] | -7 | -13% | 18%
CN=C(Nc1cc(Cl)ccc1Cl)SC1CC(=O)N(c2ccc(C(=O)OC)cc2)C1=O (stereo unspecified) | 7% | ? | 0 | -3% | 28µM*
COc1ccccc1/C=N/NC(=O)c1c(-c2ccccc2)noc1C | / | / | -34* | / | /
O[C@H]1[C@H]2c3cc4c(cc3CN3CCC(=C[C@@H]1O)[C@H]23)OCO4 | -3% | -1% | / | / | -4%
